MIN6 prolif – induces beta-cell replication in MIN6 cells | proliferation, % at 10 µM | MIN6 cells proliferation, ATPlite luminescence, 48 h; cells starved in 0.2% serum; 100% = growth in 10% serum | 0.29% of 330,000 active | AID 2380;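 active means compounds whose signal lies at least 3.5 SD above the mean of all wells on their plate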;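 further: 0% = DMSO-treated cells in low-serum medium and 100% = 10% serum control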
JMJD2C inh – human JMJD2C demethylase inhibition; inhibition, % at 2.35 µM; GST-JMJD2C(1-420) H3K9me3 demethylation, DELFIA europium; 0.069% of 330,000 active; Q9H3R0;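 active means more than half of a compound's replicate wells show inhibition beyond 50%, single wells judged on their own value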;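 further: signal counts dimethyl H3K9 product captured on neutravidin plate; 0% = median of DMSO wells and 100% = 0.3 times that DMSO median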
Target sequence (Q9H3R0 1-420 limits assumed): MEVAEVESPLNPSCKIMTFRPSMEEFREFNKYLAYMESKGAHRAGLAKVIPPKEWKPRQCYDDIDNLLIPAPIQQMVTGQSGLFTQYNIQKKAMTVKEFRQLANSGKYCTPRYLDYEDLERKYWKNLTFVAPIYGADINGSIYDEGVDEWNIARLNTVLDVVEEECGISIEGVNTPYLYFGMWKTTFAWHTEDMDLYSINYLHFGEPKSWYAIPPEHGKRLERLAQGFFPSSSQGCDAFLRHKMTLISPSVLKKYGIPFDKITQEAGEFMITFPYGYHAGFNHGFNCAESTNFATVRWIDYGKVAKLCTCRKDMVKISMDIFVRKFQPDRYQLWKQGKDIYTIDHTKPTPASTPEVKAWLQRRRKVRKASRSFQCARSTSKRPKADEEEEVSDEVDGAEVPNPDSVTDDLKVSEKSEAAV
ALR inh – blocks human ALR sulfhydryl oxidase activity | inhibition, % (concentration not given with the values) | P55789 | AID 485317 | 3.8% of 290,000 active | purified ALR, DTT oxidation, H2O2 HRP-luminol luminescence;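 active means mean replicate inhibition above about 79%, with every replicate also reaching it, limit read from the data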
Granule exo inh – lytic granule exocytosis inhibition | TALL-104 LAMP-1 surface exposure, flow cytometry; cells stimulated with thapsigargin and PMA | inhibition, % at 10 µM | 0.66% of 360,000 active | AID 651702;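 active means inhibition above about 55%, limit read from the data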
PfM18AAP inh – PfM18AAP enzyme inhibition; recombinant PfM18AAP, H-Glu-NHMec fluorogenic cleavage; inhibition, % at 7.35 µM; 1.2% of 290,000 active;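 active means inhibition above the campaign mean inhibition over all tested compounds plus 3 SD, cut at about 28% in these data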;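 further: 0% = plate median of test compound wells and 100% = 2 mM ZnCl2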
SMARCA2 act – increases SMARCA2 function in MMTV reporter cells | 1% of 370,000 active | AID 652017 | MG213 cells, MMTV-luciferase reporter, dexamethasone, overnight | activation, % at 9.1 µM; in the data active means activation above about 7.8%;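 further: 0% = vehicle wells and 100% = reference activator wells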
The depositor's hits bear a star. This is a sample that favours compounds with a hit; in the whole collection about 5.4% have one here.

CCOC(=O)c1cc(NCc2cccs2)ccc1N1CCOCC1 was read as MIN6 prolif 0, JMJD2C inh -3, ALR inh 99*, Granule exo inh -3, PfM18AAP inh 6 and SMARCA2 act 0.
Screening O=S1(=O)C=CCN1Cc1cn(Cc2ccc(C(F)(F)F)cc2)nn1 returned SMARCA2 act -3.
Screening COC(=O)c1cc(-c2ccc(OC)c(OC)c2)c(=O)n2c1CCC2 returned SMARCA2 act -1.
S=c1[nH]nc(-c2ccccc2Br)n1Cc1ccccc1 was read as MIN6 prolif 2, JMJD2C inh -15, ALR inh inconclusive, Granule exo inh 1, PfM18AAP inh 31* and SMARCA2 act -3.
`CN1CCN(Cc2c(O)ccc3cc(Br)ccc23)CC1` gave MIN6 prolif -2, JMJD2C inh -2, ALR inh 78*, PfM18AAP inh -9 and SMARCA2 act -2.
For CCn1c(SCC(=O)N/N=C/c2ccc(O)c(OC)c2)nc2ccccc21 the results were MIN6 prolif 0, JMJD2C inh -7, ALR inh 99*, Granule exo inh -1, PfM18AAP inh 4 and SMARCA2 act 1.
For CN(C)c1ccc(CNC(=O)C2CCN(S(=O)(=O)c3ccc4c(c3)CCCC(=O)N4)CC2)cc1 the results were MIN6 prolif -4, JMJD2C inh -1, ALR inh 98*, Granule exo inh 0, PfM18AAP inh 8 and SMARCA2 act -2.
`Oc1ccccc1/C=N/Nc1ccccc1` gave MIN6 prolif 0, JMJD2C inh -5, ALR inh 99*, Granule exo inh -2, PfM18AAP inh 0 and SMARCA2 act -3.
Screening Cc1cccn2c(NC(=O)c3cccs3)c(-c3ccccc3)nc12 returned MIN6 prolif 0, JMJD2C inh -49, ALR inh 50, Granule exo inh -1, PfM18AAP inh -6 and SMARCA2 act 7.9*.
For Cn1nc(-c2ccc(Cl)cc2)c2cc(C(=O)NC3CC3)sc21 the results were MIN6 prolif -2, JMJD2C inh inactive, ALR inh 84*, Granule exo inh 11, PfM18AAP inh -3 and SMARCA2 act 0.
Screening CCCCNC(=O)c1onc(CSc2ccc(F)c(F)c2)c1C(=O)O returned MIN6 prolif -7, JMJD2C inh -1, ALR inh 43, Granule exo inh 6, PfM18AAP inh 0 and SMARCA2 act 0.
Screening O=C(CNC(=O)c1ccccc1Br)N/N=C/c1ccc(O)cc1 returned MIN6 prolif 1, JMJD2C inh 16, ALR inh 99*, Granule exo inh -1, PfM18AAP inh 0 and SMARCA2 act 4.
COC(=O)CN1CCN(C(=O)c2csc(N3CCOCC3)n2)CC1 was read as SMARCA2 act 1.
CN1CCN(S(=O)(=O)c2ccc(N)cc2)CC1 was read as MIN6 prolif -3, JMJD2C inh -4, ALR inh 96*, Granule exo inh -11, PfM18AAP inh 5 and SMARCA2 act -1.
Screening O=c1oc2ccccc2cc1-c1csc(NN=C2CCCC2)n1 returned MIN6 prolif -3, JMJD2C inh -1, ALR inh 98*, Granule exo inh 0, PfM18AAP inh 1 and SMARCA2 act -2.
For CC(C)c1ccc(NC2CCCN(C(=O)CN3C(=O)CSC3=O)C2)cc1 (configuration not stated) the results were MIN6 prolif -3, JMJD2C inh -5, ALR inh 98*, Granule exo inh 0, PfM18AAP inh 5 and SMARCA2 act -4.
`O=C(OCCCN1CCC2(CCC(c3ccccc3)CC2)C1=O)c1ccccc1` (configuration not stated) gave SMARCA2 act -3.
For CCOC(=O)N1CCN(C(=O)CCn2c(=S)[nH]c3ccccc3c2=O)CC1 the results were MIN6 prolif 3, JMJD2C inh 5, Granule exo inh 8, PfM18AAP inh 8 and SMARCA2 act -2.
Nc1cc([N+](=O)[O-])ccc1O was read as MIN6 prolif -2, JMJD2C inh 5, ALR inh 99*, Granule exo inh -2, PfM18AAP inh 24 and SMARCA2 act -5.
CCc1ccc(-c2nc(CS(=O)CC(=O)NC3CC3)c(C)o2)cc1 (configuration not stated) was read as MIN6 prolif -3, JMJD2C inh -14, ALR inh 98*, Granule exo inh 0, PfM18AAP inh -11 and SMARCA2 act 4.
COc1ccc(C(=O)NC(=S)NNC(=O)Cc2cccs2)cc1 was read as MIN6 prolif -4, JMJD2C inh -28, ALR inh 99*, Granule exo inh 1, PfM18AAP inh 17 and SMARCA2 act -5.
For O=C(N/N=C/c1ccc(O)cc1)c1nc(-c2ccccc2)n(-c2ccccc2)n1 the results were MIN6 prolif 0, JMJD2C inh -15, ALR inh 98*, Granule exo inh 10, PfM18AAP inh 2 and SMARCA2 act 0.
`CCN(CC)c1ccc(/C=N/NC(=O)c2ccc3nc[nH]c3c2)cc1` gave MIN6 prolif -1, JMJD2C inh 7, ALR inh 99*, Granule exo inh 6, PfM18AAP inh 2 and SMARCA2 act -1.
Screening O=C(CSc1nnc(-c2ccccc2)n1-c1ccc(Cl)cc1)c1ccccc1Br returned SMARCA2 act 2.
Screening COc1ccc(C(C(=O)N(C)C2CCCC2)N(Cc2ccc(F)cc2)C(=O)c2csc(-c3ccccc3)n2)cc1OC (configuration not stated) returned SMARCA2 act -4.
`CCOc1ccccc1NC(=O)CSc1nc2c(c(=O)n1C)SC(C)C2` (configuration not stated) gave MIN6 prolif 3, JMJD2C inh -13, ALR inh 25, Granule exo inh -1, PfM18AAP inh 4 and SMARCA2 act -2.
`CCSC1(SCC)N=C(N)C2(C#N)C(c3ccccc3)NC3=C(CCC3)C12C#N` (configuration not stated) gave MIN6 prolif -5, JMJD2C inh 24, ALR inh 96*, Granule exo inh 0, PfM18AAP inh -21 and SMARCA2 act 0.
Screening C[C@H]1COc2cc(Br)ccc2S(=O)(=O)N1Cc1cn(CCC2OCCCO2)nn1 returned SMARCA2 act 0.
`Cc1ccc(NC(=O)CSc2nccn2C)cc1F` gave MIN6 prolif 1, JMJD2C inh 5, ALR inh -5, Granule exo inh 0, PfM18AAP inh 1 and SMARCA2 act 2.
`CN1C(=O)C(c2cn(C)c3ccccc23)(c2cn(C)c3ccccc23)c2ccccc21` gave SMARCA2 act -2.
`CC(=O)NCCc1c(C)n(Cc2ccccc2)c2ccccc12` gave MIN6 prolif -5, JMJD2C inh -7, ALR inh 99*, Granule exo inh 7, PfM18AAP inh 3 and SMARCA2 act -3.
